An excerpt weighted towards active compounds, which were near 1.2% of everything screened.
GSH bead fluor: compound fluoresces at 488/530 nm on GSH beads; GSH beads flow cytometry, compound fluorescence 488/530 nm; stronger effect = higher value; AID 1776; fluorescence (KMESF) at 10 µM; 190,000 compounds, 0.25% hits; in the data active means fluorescence above about 89;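 further: glutathione beads carrying GST-tagged Bcl family fusion proteins plus one bare bead set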
RGS7-Gao reg: regulators of human RGS7-Galphao interaction. P09471. Multiplexed bead flow cytometry, RGS7-Galphao binding; actives lie on both sides. binding response (% of control), % at 10 µM. 220,000 compounds, 0.35% hits; in the data active means binding response below about 49% or above about 150%; inconclusive means no clear call, values can overlap the other calls; inactive means in between;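 further: fluorescent Galphao held in activated GDP-AlF4 state binding bead-coupled RGS7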
RGS8-Gao reg: human RGS8-Galphao interaction regulation; 220,000 compounds, 0.34% hits; AID 1423; response (percent of control binding), % at 10 µM; multiplexed bead flow cytometry, RGS8-Galphao binding; actives lie on both sides; in the data active means response below about 60% or above about 140%; inactive means in between;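 further: Galphao activated as the GDP aluminium fluoride complex binding bead-coupled RGS8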
RGS4-Gao reg: human RGS4-Galphao interaction regulation; Multiplexed bead flow cytometry, RGS4-Galphao binding; actives lie on both sides; P09471; binding response (% of control), % at 10 µM; AID 1415; 220,000 compounds, 0.33% hits; in the data active means binding response below about 49% or above about 150%; inactive means in between;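 further: fluorescent Galphao activated with aluminum fluoride binding bead-coupled RGS4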
Avidin bead fluor: compound fluoresces at 488/530 nm on avidin beads; 220,000 compounds, 0.38% hits; fluorescence (KMESF) at 10 µM; AID 1775; compound fluorescence 488/530 nm, flow cytometry; stronger effect = higher value; in the data active means fluorescence above about 47
RGS16-Gao: regulators of human RGS16-Galphao interaction; AID 1441; O15492+P09471; bead-based flow cytometry RGS16-Galphao binding, fluorescence; actives lie on both sides; binding response (% of control), % at 10 µM; 220,000 compounds, 0.38% hits;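 further: Galphao activated by GDP with aluminum fluoride before binding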
Target sequence (O15492 whole entry, looked up): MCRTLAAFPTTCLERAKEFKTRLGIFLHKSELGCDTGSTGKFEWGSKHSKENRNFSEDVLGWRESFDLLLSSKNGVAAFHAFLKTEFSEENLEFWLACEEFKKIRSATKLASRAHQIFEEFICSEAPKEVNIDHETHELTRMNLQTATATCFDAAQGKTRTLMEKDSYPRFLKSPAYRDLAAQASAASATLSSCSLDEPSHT
Target sequence (P09471 whole entry, looked up): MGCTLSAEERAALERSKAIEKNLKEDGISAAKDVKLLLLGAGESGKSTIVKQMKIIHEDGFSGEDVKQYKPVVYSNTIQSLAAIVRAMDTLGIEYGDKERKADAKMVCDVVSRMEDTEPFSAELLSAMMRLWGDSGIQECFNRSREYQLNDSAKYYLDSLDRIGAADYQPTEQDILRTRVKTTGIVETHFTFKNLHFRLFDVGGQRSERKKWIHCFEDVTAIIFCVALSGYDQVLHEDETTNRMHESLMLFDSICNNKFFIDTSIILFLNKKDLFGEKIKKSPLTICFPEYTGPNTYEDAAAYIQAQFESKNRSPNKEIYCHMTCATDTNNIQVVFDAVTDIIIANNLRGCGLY
RGS4-Gao HTS: RGS4-Galphao interaction regulator (human); shares compounds with RGS16-Gao; multiplexed bead flow cytometry, RGS–Galpha-o binding; RGS4–Galpha-o binding response, % at 10 µM; 1,600 compounds, 99% hits; AID 1504;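 further: fluorescently labeled Galpha-o bound to GDP with aluminium fluoride binding biotinylated RGS beads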
Avidin counter: interferes with biotinylated probe binding to avidin beads; inhibition, % at 10 µM; 1,700 tested, under 10 active; shares compounds with RGS16-Gao; streptavidin beads, fluorescein-biotin binding, flow cytometry;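 active means inhibition above 50%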;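 further: median green fluorescence of gated singlet beads compared with DMSO control wells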
RGS8-Gao single: RGS8-Galphao interaction regulation, single point confirmation. shares compounds with RGS16-Gao. bead-based flow cytometry RGS8-Galphao binding, fluorescence; actives lie on both sides. binding response (% of control), % at 10 µM. 1,700 compounds, 3% hits; in the data active means binding response below about 72% or above about 130%; inactive means in between;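 further: Galphao activated as GDP AlF4 complex before binding bead RGS8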
RGS7-Gao confirm: RGS7-Galphao interaction regulation, single point confirmation. 1,700 compounds, 7.8% hits. shares compounds with RGS16-Gao. bead-based flow cytometry RGS7-Galphao binding; actives lie on both sides. response (percent of control binding), % at 10 µM; in the data active means response below about 75% or above about 130%; inactive means in between;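 further: fluorescent Galphao activated with GDP and aluminum fluoride binding bead-coupled RGS7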
RGS16-Gao conf: RGS16-Galphao interaction regulation, single point confirmation | 1,700 compounds, 4% hits | shares compounds with RGS16-Gao | response (% of control binding), % at 10 µM | AID 1838 | bead-based flow cytometry, RGS16-Galphao binding; actives lie on both sides; in the data active means response below about 74% or above about 130%; inactive means in between;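 further: Galphao activated as the GDP aluminium fluoride complex binding bead-coupled RGS16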
RGS4-Gao confirm: confirmation of regulators of human RGS4-Galphao interaction; RGS4-Galphao binding, multiplexed bead flow cytometry; actives lie on both sides; shares compounds with RGS16-Gao; 1,700 compounds, 4% hits; binding response (% of control), % at 10 µM; AID 1840; in the data active means binding response below about 74% or above about 130%; inactive means in between
RGS19-Gao single: confirmation of regulators of human RGS19-Galphao interaction | response (percent of control binding), % at 10 µM | shares compounds with RGS16-Gao | bead-based flow cytometry RGS19-Galphao binding; actives lie on both sides | 1,700 compounds, 5% hits; in the data active means response below about 50% or above about 160%; inactive means in between
Hits are given with their value; - = inactive; ? = inconclusive; . = no result shown; + = active, no number; [ ] = dose if it differs, or a comment. Unless noted, how the calls were made is not given here.

SMILES	GSH bead fluor	RGS7-Gao reg	RGS8-Gao reg	RGS4-Gao reg	Avidin bead fluor	RGS16-Gao	RGS4-Gao HTS	Avidin counter	RGS8-Gao single	RGS7-Gao confirm	RGS16-Gao conf	RGS4-Gao confirm	RGS19-Gao single
CCOC(=O)c1[nH]ncc1CN1CCN(Cc2ccc(C)cc2)C(CCO)C1 (configuration not stated)	-	-	-	-	-	-	.	.	.	.	.	.	.
CCc1nnc(NC(=O)c2cccc(S(=O)(=O)N3CCc4ccccc43)c2)s1	-	23	19	28	-	3.0	.	-	-	-	-	-	-
O=C(CSc1nnc(CCCO)n1-c1ccccc1)Nc1nccs1	-	-	-	-	-	-	.	.	.	.	.	.	.
CCCNC(=O)C(NS(=O)(=O)c1cccc2nsnc12)c1ccccc1 (configuration not stated)	-	-	-	-	-	-	.	.	.	.	.	.	.
CN(C)CCC(O)(c1ccccc1)c1ccccc1	-	-	-	-	-	-	.	.	.	.	.	.	.
Cc1cc(C(=O)CSc2nc3ccccc3c(=O)n2C)c(C)n1Cc1ccc2c(c1)OCO2	-	-	.	+[activator]	152	+[activator]	.	-	-	-	-	-	-
COc1ccc(C(F)(F)F)cc1NC(=O)c1nc2nc(C)cc(C(F)F)n2n1	-	33	30	38	-	-	.	-	-	-	-	-	-
CCCn1c(N)nc2ccccc21	-	-	144[activator]	-	-	-	115	-	-	-	-	-	-
FC(F)Sc1nc(-c2ccccc2)c(-c2ccccc2)n1C(F)F	-	174[activator]	-	-	100	-	117	-	-	-	-	-	-
COc1ccc(-c2nc(C)sc2C)cc1	-	-	142[activator]	-	-	-	115	-	-	-	-	-	-
O=C(CCC(=O)N1CCN(c2ccccc2)CC1)Nc1nnc(C2CCCCC2)s1	.	?	-	-	-	-	.	.	.	.	.	.	.
CCOC(=O)c1sc(NC(=O)C2CC2)cc1C	-	-	-	-	-	-	.	.	.	.	.	.	.
Cc1ccc2c(CC(=O)O)coc2c1	-	-	-	-	-	-	.	.	.	.	.	.	.
CCCCCCC(=O)c1c(C)[nH]c(C(=O)OCC)c1C	-	-	.	-	-	.	.	-	-	-	-	-	-
COc1ccc2c(c1)Cc1sc(NC(=O)c3ccco3)nc1-2	-	46.0	57.5	-	-	-	52.5	-	-	-	-	-	-
CCN(CC)C(=O)c1ccc2c3c(cccc13)C(=O)N(CCc1ccc(OC)c(OC)c1)C2=O	-	-	-	-	-	-	.	.	.	.	.	.	.
COc1ccc2c(Cl)c(C(=O)N/N=C/c3c(C)[nH]c4ccccc34)sc2c1	-	156[activator]	-	-	-	-	139	-	-	267[activator]	175[activator]	187[activator]	368[activator]
C=CCSC1=NC(N)=C(C#N)C2(CCCCC2)C1C(N)=O (configuration not stated)	-	-	-	-	-	-	.	.	.	.	.	.	.
CCOC(=O)c1c(CSC(=N)N)n(-c2ccccc2)c2cc(Br)c(OC(C)=O)cc12	.	?	-	-	-	-	.	.	.	.	.	.	.
Cc1nc2ccccc2cc1C(=O)Nc1ccccc1Cl	-	157[activator]	-	-	-	-	148	-	-	-	-	-	-
Cc1ccc2nc(-c3cc(N)cc(N)c3)oc2c1	-	-	-	-	-	-	.	.	.	.	.	.	.
